AmpC inh no detg = blocks E. coli AmpC beta-lactamase in detergent-free assay; AmpC nitrocefin hydrolysis, absorbance 480 nm, 0.0001% Triton; Potency, µM (highest dose often 57.1 µM), inactives show top-dose activity change, negative = inhibition, hits mostly inhibitors; AID 485341; P00811; 0.52% of 330,000 active;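 further: potency means the concentration at half of the fitted maximal effect; plate controls were no compound for no effect and no enzyme for full effect; nearly all actives have a fitted effect of over 20% in size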
Target sequence (P00811 whole entry, looked up): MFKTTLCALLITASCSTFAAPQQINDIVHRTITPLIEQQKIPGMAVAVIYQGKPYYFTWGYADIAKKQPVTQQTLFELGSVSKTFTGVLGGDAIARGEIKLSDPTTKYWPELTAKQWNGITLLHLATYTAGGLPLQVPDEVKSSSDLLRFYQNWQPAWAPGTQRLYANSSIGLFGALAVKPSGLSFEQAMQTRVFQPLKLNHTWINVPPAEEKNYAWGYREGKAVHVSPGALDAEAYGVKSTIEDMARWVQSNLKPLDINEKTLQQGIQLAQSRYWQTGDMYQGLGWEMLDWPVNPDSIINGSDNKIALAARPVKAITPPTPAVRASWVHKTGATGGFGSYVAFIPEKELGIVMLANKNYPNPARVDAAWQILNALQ
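20 mM phosphate pH 7.0 + 0.01% (detergent screen) or 0.0001% Triton X-100; 5.3 nM AmpC reagent; cpd preinc 15 min RT; nitrocefin (800 uM stock) to start; A480 q20 s × 4 min; Activity was normalised to no-enzyme and no-compound control wells.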
AmpC detergent = blocks E. coli AmpC beta-lactamase in detergent assay; P00811; AmpC hydrolysis of nitrocefin, absorbance 480 nm, 0.01% Triton; Potency, µM (highest dose often 114 µM), inactives show at the top dose activity change, negative = inhibition, usual class: inhibitors; 0.041% of 370,000 active;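 further: potency means the concentration at half of the fitted maximal effect; 0% = no-compound wells and -100% = no-enzyme wells; nearly all actives have a fitted effect of over 25% in size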
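20 mM phosphate pH 7.0 + 0.01% (detergent screen) or 0.0001% Triton X-100; 5.3 nM AmpC reagent; cpd preinc 15 min RT; nitrocefin (800 uM stock) to start; A480 q20 s × 4 min; Activity was normalised to no-enzyme and no-compound control wells.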
HCV inh = blocks hepatitis C virus; 3.4% of 340,000 active; AID 651820; Huh7.5.1 HCVcc-Cre infection, luciferase reporter, 44 h; Potency, µM (titrated, usually from 41.8 µM), without a hit: at the top dose activity change, negative = inhibition, actives largely listed as inhibitors; further: potency means the concentration at half of the fitted maximal effect
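After 44 h co-culture of compound, cells and HCVcc-Cre (~0.5 moi), substrate is added for 15 min at room temperature and luciferase measured over 15 sec. Cells were seeded at 1,000/well and pre-cultured 4 h.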
FMDV antiviral = foot and mouth disease virus antiviral activity; Potency, µM (highest dose often 57.9 µM), without a hit: top-dose activity change, negative = inhibition, usual class: inhibitors; 1.2% of 410,000 active; FMDV antiviral cell-based qHTS; AID 1159524; calls by dose curve; tested in HEK293T cells; further: read-out not given here; potency means the concentration at half of the fitted maximal effect; nearly all actives have a fitted effect of over 45% in size
HCMV antiviral = inhibitors of human cytomegalovirus; HFF cells, HCMV-luciferase reporter, 72 h; stronger effect = lower value; activity change, negative = inhibition, % at 57.5 µM; 4.5% of 410,000 active; AID 1259415; in the data active means activity change below about -60%; inconclusive means no clear call, values can overlap the other calls; inactive means above about -39%
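Screen run at 2 compound doses on HFFs infected with reporter HCMV, MOI 1 PFU/cell. Luciferase activity from cell lysates at 72 h post infection gave inhibition relative to buffer-only and Salinomycin wells.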
* marks the source's active call; other numbers are inactive results; ? = inconclusive; · = no result shown; ! = not confirmed by another sample. A selection: hits, their analogues and other compounds. The true share with any hit is near 7.3%. Unless noted, the call rests on the fitted dose curve; in most records, active means well fitted curve in the direction sought with a large enough effect; inconclusive means small, poorly fitted or top-dose-only effect, or another doubt; inactive means no such curve, though single readings can be large; an effect the other way counts as inactive or inconclusive. Unless noted, on the % scale 0 is the no-effect control and ±100 the full control effect.

SMILES	AmpC inh no detg	AmpC detergent	HCV inh	FMDV antiviral	HCMV antiviral
Cc1ccc(-c2noc(C3CCN(S(=O)(=O)c4ccc5c(c4)OCCO5)CC3)n2)o1	-16.9%	-10.7%	12.6µM*	?	-96.0*
CCN(CC)C(=O)C1CCCN(C(=S)Nc2cccc3ccccc23)C1 (stereo unspecified)	-13.1%	-2.6%	7.0%	-13.6%	15.2
O=C(CCN1N=C(c2ccccc2)CCC1=O)NC1CCCCC1	·	·	·	5.2%	-76.7*
COc1ccc(Nc2nc(N)nc(CSC(=S)N3CCCCC3)n2)cc1	-33.2%	0.5%	-21.5%	49.3%	24.9
CCN1CCN(c2oc(-c3ccc(COc4ccccc4C)o3)nc2C#N)CC1	·	-3.3%	·	-25.1%	-29.7
NC(=O)CSc1nnnn1-c1cccc(Cl)c1	-6.6%	4.2%	32.8%	-18.3%	1.0
Cc1cc(OCC(=O)N2CCC(C(=O)O)CC2)c2c(C)cc(=O)oc2c1	-26.0%	?	?	-9.2%	-8.8
COc1ccccc1-n1c(/C=C/c2c(C)n(C)c3ccccc23)nc2ccccc2c1=O	·	-2.8%	·	?	-85.1*
COc1ccc2nc(C)cc(Nc3ccc(N4CCOCC4)cc3)c2c1	-7.4%	?	?	·	-86.5*
CCC(O)CNC(=O)c1cnn(-c2ncc3c(n2)-c2ccccc2CCC3)c1C1CC1 (stereo unspecified)	·	·	·	38.0%	·
COc1cc2c(cc1OC)CN(C(=O)C1CCCN1S(=O)(=O)c1ccc(F)cc1)CC2 (stereo unspecified)	32.4%	-3.2%	12.8%	2.6%	-20.7
C=CCn1c(C)cc(C(=O)CN2NS(=O)(=O)c3ccccc3C2=O)c1C	-23.9%	-0.3%	?	5.4%	-73.8*
Cc1nc(C)c(C(=O)N/N=C/c2cc(Br)ccc2O)s1	-39.3%	-17.2%	?	-0.6%	-99.0*
Cc1ccc(N(Cc2ccccc2)C(=O)c2cc(S(=O)(=O)N3CCOCC3)ccc2N2CCCC2)cc1	43.9%	-0.7%	?	1.0%	-61.1*
CCNC(=O)C1(C)CCN(C(=O)c2cc(OC)c(OC)c(OC)c2)C1 (stereo unspecified)	·	·	·	-10.3%	10.2
CC1CCC(NC(=O)Cn2c3c(c(-c4ccccc4Cl)cc2=O)CCC3)CC1 (stereo unspecified)	0.9%	?	11.2µM*	?	-23.1
Oc1ccccc1-c1nc(NCCN2CCOCC2)c2ccccc2n1	95.7%	-14.6%	7.08µM*	?	38.3
CCCc1nc(C(C)(C)O)c(C(=O)OCc2oc(=O)oc2C)n1Cc1ccc(-c2ccccc2-c2nn[nH]n2)cc1	·	·	·	-6.4%	·
CCCn1c(N)c(C(=O)CSc2nnc(N)s2)c(=O)[nH]c1=O	-18.1%	-7.6%	-3.7%	-23.6%	7.3
CCn1c2ccccc2c2cc(CN3CCOc4ccc(C(O)c5cccnc5)cc4C3)ccc21 (stereo unspecified)	·	·	·	-20.1%	·
Cc1cc(C)cc(N(CC(=O)NCc2ccc(F)cc2)C(=O)CCC(=O)Nc2ccccn2)c1	-1.3%	-1.0%	-14.0%	-29.9%	65.9
CNC(=O)C(=O)NCCN1CCN(C(=O)c2ccc([N+](=O)[O-])cc2)CC1	44.7%	-1.0%	12.5%	-8.7%	32.8
COc1ccc(Nc2nc(N)nc(CSC(=S)N3CCCCC3C)n2)cc1 (stereo unspecified)	-48.8%	3.9%	?	-24.5%	-63.5*
Nc1ncnc2c1ncn2CCc1ccccc1	-22.3%	-8.1%	0.9%	8.6%	?
O=C(CSc1nc2ccccc2c(=O)n1-c1ccccc1Cl)NCC1CCCO1 (stereo unspecified)	19.0%	3.4%	-6.5%	-20.2%	0.0
SMILES	AmpC inh no detg	AmpC detergent	HCV inh	FMDV antiviral	HCMV antiviral
O=S(=O)(Nc1cccc(S(=O)(=O)N2CCCCC2)c1)c1ccc(Cl)s1	-40.3%	·	11.0%	-24.6%	-66.5*
CC(C)(C)OC(=O)N(CCc1ccccc1)Cc1ccccc1OCc1cccc(NC(=O)C2CCCC2)c1	·	·	-29.1%	3.6%	-9.7
COc1cccc(OC)c1C(=O)Nc1ccc2c(c1)CCCN2S(=O)(=O)c1ccc(C)cc1	4.7%	-13.0%	?	-12.8%	-64.2*!
CN(C(=O)c1cccc(Nc2ccc(-c3ccc4c(c3)OCCO4)nn2)c1)C1CCCCC1	-18.6%	?	?	-53.7%	-93.2*
CN1c2ccccc2C(C)(C)C12C=Nc1c(ccc3ccccc13)O2 (stereo unspecified)	25.1µM*	?	-21.3%	2.6%	26.3
CC(C)C[C@@H](CN1CCCC1CN1C(=S)NC[C@@H]1Cc1ccc(O)cc1)N1C[C@H](Cc2ccccc2)N(CC2CCCCCC2)C1=S (stereo partly specified)	·	·	?	0.0%	-15.0
CCC1CN(CCNC(=O)c2cccc(C(=O)OC)c2)Cc2cc(OC)ccc2O1 (stereo unspecified)	·	·	·	54.1%	·
Cc1cccc(-c2nnc(SCCC(=O)O)o2)c1	·	-4.4%	·	?	-87.8*
CC1CCN(S(=O)(=O)c2ccc3c(c2)CCN3C(=O)Nc2ccc(Br)cc2)CC1	·	18.6%	·	12.6%	30.7
CC(C)C(NC(=O)c1ccoc1)c1nnc2n1CCN(C(=O)/C=C/c1ccc(F)cc1)CC2 (stereo unspecified)	·	·	·	-6.0%	·
CC(C)Cn1c(=O)c(-[n+]2ccccc2)c([O-])c2ccccc21	-24.7%	-5.5%	1.8%	-12.8%	4.2
COc1cccc(C2/C(=C(/O)c3ccc4c(c3)OCO4)C(=O)C(=O)N2CCN2CCOCC2)c1 (stereo unspecified)	27.7%	-13.9%	4.2%	5.6%	-61.8*
CCc1cc2c(=O)n(Cc3ccco3)c(SCC(=O)N3CCCc4ccccc43)nc2s1	-12.8%	-11.3%	10µM*	-14.0%	17.7
Cc1cccc(OCC(=O)Nc2cccc(C(=O)OCc3cc(=O)n4c(C)csc4n3)c2)c1	·	-2.5%	·	-18.5%	-61.4*
CCC1=NN(C(=O)c2cccc(Br)c2)C(O)(c2ccc(Br)cc2)C1 (stereo unspecified)	-37.9%	?	15.8µM*	0.0%	-71.4*
COc1cc2nc(NC(=O)c3ccc(S(=O)(=O)N4CCCC4)cc3)sc2cc1OC	·	7.2%	·	0.0%	-62.9*
Clc1ncnc2[nH]ccc12	·	·	11.7%	2.6%	-24.0
Brc1ccc(C2=CC(c3cccs3)n3ncnc3N2)cc1 (stereo unspecified)	10µM*	-7.2%	-64.8%	12.2%	-15.6
COc1cccc(C(=O)NNC(=O)C(=O)N2CCCCC2)c1	-9.2%	-0.4%	11.0%	10.7%	-67.4*
CCC(=O)Nc1nc(C)c(-c2csc(Nc3cccc(O)c3)n2)s1	15.8µM*	?	7.08µM*	-14.3%	83.4
O=C1Nc2cc(C(=O)NCCCN3CCCC3)ccc2S/C1=C\c1ccccc1	67.1%	-1.0%	11.2µM*	-23.8%	?
COC1C(=O)CCC2(CO2)C1(O)C1(C)OC1CC=C(C)C (stereo unspecified)	·	·	·	·	-76.5*

From PubChem BioAssay
